# Source: PubChem BioAssay (National Center for Advancing Translational Sciences (NCATS))
# p53 reactivation: restores transcriptional activity of mutant p53. H1299 p53-A138V BP100-luciferase reporter, luminescence, 24 h. Potency, µM (doses to about 92.2 µM), for inactives: at the top dose activity change, positive = activation, actives largely listed as activators. 0.063% of 320,000 active; note: potency is the fitted concentration of half-maximal effect; % of control where 0% means no effect; nearly all actives have a fitted effect of over 45% in size
#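 H1299 (p53-null), stable ts p53-A138V + BP100-Luc; 1000 cells/well, Opti-MEM/10% FBS; cpd 4 pt, 1:5; 24 h, 37 deg C, 5% CO2; detection reagent 10 min RT; luminescence.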
# BRCA1 expr up: BRCA1 expression activation; Potency, µM (titrated, usually from 46.1 µM), for the others: at the highest dose activation, most hits filed as activators; AID 624202; MCF7-BRCA1-FFLuc reporter, luminescence, 48 h; response scale: scaled: vehicle 0%, 10 µM genistein 100%; 1.1% of 380,000 active; note: potency is the fitted concentration of half-maximal effect; nearly all actives have a fitted effect of over 80% in size
#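 Luminescence from a BRCA1-driven firefly luciferase in MCF7 cells was the read-out, taken 15 min after substrate addition following 48 h compound exposure at 37 °C. Data were normalized to a 10 microM genistein control and DMSO vehicle.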
# ELG1 repair inh: ELG1-dependent DNA repair inhibition | HEK293T ELG1-luciferase reporter, luminescence, 16 h; DNA damage induced by 5-fluorouridine | Potency, µM (doses to about 46.1 µM), for the others: top-dose activity change, negative = inhibition, hits mostly inhibitors | 2.3% of 330,000 active; note: potency is the fitted concentration of half-maximal effect; % is set by controls: 0 for no effect and ±100 for the full control effect; nearly all actives have a fitted effect of over 55% in size
#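 Overnight (16 hr) co-exposure of 2,000 cells/well to 5-fluorouridine and compound at 37 °C preceded detection. Luciferase was quantified via ONE-Glo luminescence; loss of signal denotes inhibition.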
# VP16 counter: counter-screen for ROR gamma inhibitors: Gal4-VP16 reporter; Drosophila S2 Gal4-VP16 UAS-luciferase, luminescence, 20 h; Potency, µM (highest dose often 53.6 µM), inactives show top-dose activity, negative = inhibition, actives largely listed as inhibitors; 3.5% of 310,000 active;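 note: Gal4-VP16 expression switched on by copper sulfate through the metallothionein promoter; potency is the fitted concentration of half-maximal effect; % is set by controls: 0 for no effect and ±100 for the full control effect; nearly all actives have a fitted effect of over 50% in size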
# Giardia killer: kills Giardia lamblia. Giardia lamblia trophozoite viability. activity change, % at 7.66 µM, hits read low. 0.15% of 340,000 active. AID 540267; in the data active = activity change below about -80%; inconclusive = between about -30% and that limit;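 note: parasites exposed to compound for two days anaerobically before the ATP read; % is set by controls: 0 for no effect and ±100 for the full control effect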
#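 Killing of trophozoites was scored by loss of ATP luminescence after a 48 hrs anaerobic exposure to compounds at 37 deg C, using 100 cells per well.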
# RORgamma inh: inhibitors of mouse ROR gamma transcriptional activity | P51450 | 5.4% of 310,000 active | AID 2551 | Potency, µM (top dose mostly 53.6 µM), without a hit: at the top dose activity change, negative = inhibition, most hits filed as inhibitors | Drosophila S2 Gal4-RORgamma UAS-luciferase reporter, 20 h; note: potency is the fitted concentration of half-maximal effect; % is set by controls: 0 for no effect and ±100 for the full control effect; nearly all actives have a fitted effect of over 60% in size
# Target sequence (P51450 whole entry, looked up, the tested form may be a part): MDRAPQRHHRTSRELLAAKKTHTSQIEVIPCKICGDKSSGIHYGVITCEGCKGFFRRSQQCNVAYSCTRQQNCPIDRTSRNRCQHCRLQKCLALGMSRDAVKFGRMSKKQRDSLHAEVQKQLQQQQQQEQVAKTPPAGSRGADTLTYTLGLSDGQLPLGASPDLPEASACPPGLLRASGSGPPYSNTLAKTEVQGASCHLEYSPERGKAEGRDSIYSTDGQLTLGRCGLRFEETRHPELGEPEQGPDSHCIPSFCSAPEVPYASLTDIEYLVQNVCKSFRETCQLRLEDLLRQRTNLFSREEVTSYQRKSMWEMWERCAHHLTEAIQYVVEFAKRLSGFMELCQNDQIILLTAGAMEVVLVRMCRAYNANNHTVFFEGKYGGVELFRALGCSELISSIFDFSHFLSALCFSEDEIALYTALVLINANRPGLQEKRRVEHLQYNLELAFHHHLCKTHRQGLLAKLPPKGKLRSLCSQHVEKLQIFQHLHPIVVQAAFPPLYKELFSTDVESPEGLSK
#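 Luminescence from a UAS-regulated Photinus luciferase reporter in stably transfected Drosophila Schneider cells is measured; decreased signal marks ROR gamma inhibition. Fusion expression is induced by 700 uM copper sulfate for 20 hr.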
# Starred values were filed as active, the others as inactive; ? = inconclusive; / = no result shown; [ ] = remark or other dose. Shown are actives, neighbours in structure and some others; about 7.6% of the full set was active somewhere. Unless noted, calls come from the whole dose curve; as a rule, active = well fitted curve in the direction sought with a large enough effect; inconclusive = small, poorly fitted or top-dose-only effect, or another doubt; inactive = no such curve, though single readings can be large; an effect the other way counts as inactive or inconclusive.
SMILES,p53 reactivation,BRCA1 expr up,ELG1 repair inh,VP16 counter,Giardia killer,RORgamma inh
COC(=O)c1ccc2nc(-c3ccc4c(c3)OCO4)cn2c1,-4%,-36%,?,?,?,?
CCCCN1CNC(=S)N(CCc2ccccc2)C1,-4%,-10%,-4%,4.5µM*,-5,2.8µM*
CN(C)c1ccc(NC(=O)/C=C/c2ccccc2Cl)cc1,?,?,?,-10%,3,0.056µM*
O=C(NCCc1ccccc1)c1ccc2c(c1)OCO2,-8%,-89%,?,5µM*,?,2.8µM*
O=C(c1ccccc1NS(=O)(=O)c1cccs1)N1CCOCC1,0%,3%,9%,2%,2,-7%
O=S(=O)(NNc1ccc(Cl)nn1)c1ccc(F)cc1,16%,-43%,9%,?,7,14µM*
Cc1cc(C(=O)Cn2nnc(-c3ccc(Cl)cc3)n2)c(C)n1CC1CCCO1 (configuration not stated),9%,-52%,?,32µM*,-20,-2%
COc1cccc(/C=N/Nc2cc(N3CCOCC3)ncn2)c1O,-27%,-21%,12µM*,11µM*,5,11µM*
COc1ccccc1/C=C/c1nc2ccccc2[nH]1,/,0%,/,/,/,/
COCCNC(=O)/C(C#N)=C/c1ccc(-c2ccc(S(=O)(=O)N3CCOCC3)cc2)o1,-8%,-10%,16µM*,0%,2,?
CC(=O)CCc1oc2ccc(C)cc2c1Cc1ccccc1,5%,1%,1%,5%,27,32%
Cc1cccc(OCCCC(=O)Nc2ccc(Br)cc2)c1,1%,-36%,-13%,4%,-1,55%
O=c1c2ccc([N+](=O)[O-])cc2ncn1CCOc1cccc(Br)c1,-1%,-13%,18µM*,8%,10,-5%
COc1ccc(-n2c(=S)[nH]c3ccccc32)cc1,0%,43%,-3%,20µM*,1,4.5µM*
Cc1cccc(/C=N/NC(=O)c2ccc3c(c2)OCCO3)c1O,?,/,?,2.5µM*,/,3.5µM*
CCN(CC)CCOC(=O)c1ccc(Cl)cc1Cl,1%,-2%,-13%,?,-9,-20%
CCc1nc2ccccc2c(C(=O)Oc2cccc3cccnc23)c1C,-9%,3%,?,4%,?,-16%
CC(C)Nc1nc(-c2ccccn2)nc(-c2ccccc2)c1C#N,-2%,-26%,?,?,-27,2.5µM*
COc1cccc(OCC(=O)Nc2ccncc2)c1,/,-32%,-13%,?,4,?
CCN(CC)c1ccc(C(=S)N2CCN(c3ccccc3)CC2)cc1,-2%,1%,16%,?,-5,13µM*
COc1ccc(NC(=O)CN(C)C(=O)CNC(=O)c2cccs2)cc1,/,3%,-6%,/,-18,/
COC(=O)c1ccc(CSc2nnc(C)s2)cc1,10%,90%,?,3%,-11,22%
CCN(CC)C(=S)SCC(=O)Nc1ccc(F)cc1,3%,7%,-6%,-11%,12,?
Nc1nncn1C(=O)c1cccs1,25%,-11%,0%,-5%,-11,-8%
COc1cccc(Cn2c(=O)c(C)nc3cnc(N4CCNCC4)nc32)c1,/,/,/,-9%,/,-34%
SMILES,p53 reactivation,BRCA1 expr up,ELG1 repair inh,VP16 counter,Giardia killer,RORgamma inh
Fc1ccc(Nc2nc(-c3ccncc3)nc3ccccc23)cc1,0%,-22%,2.3µM*,?,13,26%
COC(=O)C(O)C1C(C)(C)C(OC(C)=O)C2CC3=C4CC(=O)OC(c5ccoc5)[C@]4(C)CCC3[C@@]1(C)C2=O (some centres not stated),/,/,/,4%,/,13µM*
Cc1ccc2oc(=O)c(/C=C(\O)c3ccccc3)nc2c1,?,7.1µM*,-13%,?,32,?
Oc1c(C(Nc2ccccn2)c2ccccn2)ccc2cccnc12 (configuration not stated),27%,-75%,?,2.2µM*,15,1.1µM*
O=C(c1ccncc1)N1N=C(C2CCCCC2)CC1(O)C(F)(F)F (configuration not stated),-3%,-3%,-25%,?,20,-26%
CCCCc1ccc(NC(=S)N2CCN(c3ccccn3)CC2)cc1,/,-4%,-1%,?,-11,16µM*
COc1ccc(OCC(=O)Nc2nonc2NC(=O)COc2ccc(OC)cc2)cc1,11%,-3%,9%,-4%,-22,-10%
CC(NC(=O)COC(=O)c1ccc2c(c1)OCCO2)c1ccccc1 (configuration not stated),8%,18%,14%,/,-6,/
COc1ccccc1N(Cc1cc(=O)[nH]c2ccccc12)C(=O)c1cccc([N+](=O)[O-])c1,-9%,3%,-9%,6%,9,9%
O=C(c1ccc(F)cc1)n1nc(-c2ccc(Cl)cc2)nc1NCc1ccco1,/,55%,/,/,/,/
Cc1ccc(/C=N/NC(=O)c2cc(-c3ccc(C)o3)[nH]n2)cc1,4%,-23%,?,-4%,-6,-15%
COc1cc2c3nnc(-c4ccccc4)c-3cn(Cc3ccccc3F)c2cc1OC,4%,1%,-1%,?,3,8.9µM*
Cc1cc(C(=O)N/N=C/c2ccc(C)o2)c2ccccc2n1,14%,-66%,0%,?,15,?
CC(C)(C)C(=O)Nc1ccc(N2CCN(c3ccc(C(F)(F)F)cn3)CC2)nc1,0%,-7%,9.2µM*,-8%,7,?
CCOc1cc(C)c(-c2onc(C(F)(F)F)c2-c2csc(C)n2)c(O)c1,-10%,-32%,-22%,11µM*,-12,12%
O=C1OC(c2ccccc2)=C/C1=C\N1CCOCC1,26%,?,?,17%,17,-29%
Cc1ccc(NC(=O)NCC2CCN(Cc3cccc(Cl)c3)CC2)cc1Cl,0%,-87%,?,-24%,-10,20µM*
O=C(c1cccs1)N1CCCc2ccccc21,-7%,-18%,1%,13%,-2,1%
COC(=O)[C@@]1(Cc2ccccc2)[C@H]2C(=O)N(C)C(=O)[C@H]2[C@H]2CN=C(SCc3ccccc3)N21,2%,-9%,14%,/,-10,/
CC(=O)Nc1ccc(Nc2cc(C)c3ccccc3n2)cc1,/,0%,2%,-2%,-8,27%
CC(=O)Nc1ccc(S(=O)(=O)N2CCCC(C(=O)N3CCN(c4ccccc4)CC3)C2)cc1 (configuration not stated),/,-27%,21µM*,/,4,/
